“And” between values parts separate entries of the source, which are not always exact repeats. Equal entries are not always repeated. The source made the active and inactive calls. The calls were made as follows: active = hit-call score of the fitted dose curve at least 0.9, where 1 is the maximum; inactive = score below 0.9.
read-out: Interferon-gamma inducible Protein 10 (IP10), CXCL10 (gene 3627); experiment: BSK_KF3CT_IP10: BioMAP Diversity Plus: KF3CT Assay for Interferon-gamma inducible Protein 10 (IP10) Biomarker Activity (AID 2283068); conditions: primary human keratinocytes with fibroblasts; actives raise or lower the signal
Description: BSK_KF3CT is a cell-based, multiplexed-readout assay that uses keratinocytes and foreskin fibroblasts, a human skin primary cell co-culture, with measurements taken at 24 hours after chemical dosing in a 96-well plate.BSK_KF3CT_IP10 is an assay component measured in the BSK_KF3CT assay. It measures IP-10 antibody related to regulation of gene expression using ELISA technology.Data from the assay component BSK_KF3CT_IP10 was analyzed into 1 assay endpoint. This assay endpoint, BSK_KF3CT_IP10, was analyzed with bidirectional fitting relative to DMSO as the negative control and baseline of activity. Using a type of binding reporter, gain or loss-of-signal activity can be used to understand changes in the signaling as they relate to the gene CXCL10. Furthermore, this assay endpoint can be referred to as a primary readout, because this assay has produced multiple assay endpoints where this one serves a signaling function. To generalize the intended target to other relatable targets, this assay endpoint is annotated to the cytokine intended target family, where the subfamily is chemotactic factor.
The levels of cell surface (or secreted, indicated by the prefix "s") biomarker endpoints were measured by ELISA. Overt cytotoxicity to cells in confluent adherent cultures (all systems other than the BT system) was assessed by measuring total protein levels using sulforhodamine B (SRB) staining in parallel cultures at the time of biomarker measurements, indicated as SRB endpoints. For proliferation assays for adherent cell types, individual cell types are cultured at sub-confluence and relative cell numbers quantified by SRB staining at time points optimized for each system (48 h: 3C and CASM3C systems; 72 h: BT and HDF3CGF systems; 96 h: SAg system). SRB was performed by staining cells with 0.1% SRB after fixation with 10% TCA and reading wells at 560 nm.Viability and proliferation of PBMC (T cells) was quantified by Alamar Blue reduction for the SAg and BT systems. For PBMC viability (referred to as PBMC Cytotoxicity within the assay endpoint names), cells were plated (75,000/well in a 96-well plate) and then chemical samples added for 1 h before addition of activators, SEB and TSST-1 (20 ng/mL final concentration each). Cells were incubated for 90 h. Then, Alamar Blue (20 uL/well) (Invitrogen, Cat DAL1100) was added for 6 h, and the plates were read with a fluorescence microplate reader at 546/580 nm (excitation/emission). For PBMC proliferation, cells were plated and activated as above but incubated for only 16 h prior to addition of Alamar Blue. Plates were read after 6 h.

Structure (SMILES)	AC50	outcome
NS(=O)(=O)C(F)(F)C(F)(F)C(F)(F)C(F)(F)C(F)(F)C(F)(F)C(F)(F)C(F)(F)F	13 µM (active) and 32.4 µM (active) and 37.3 µM (active)	
ClC(Cl)=C(c1ccc(Cl)cc1)c1ccc(Cl)cc1	30.2 µM (active)	
Clc1ccc(Cl)cc1		inactive
CCSC(=O)N(CC)C1CCCCC1		inactive
CN(C)CCO		inactive
Oc1ccc(Cl)cc1Cl		inactive
CCCCCCCCOC(=O)c1ccccc1C(=O)OCCCCCCCC		inactive
C=CC(N)=O		inactive
C[C@]12CCC(=O)C=C1CC[C@@H]1[C@@H]2CC[C@]2(C)C(=O)CC[C@@H]12		inactive
CC(C)(c1ccccc1)c1ccc(O)cc1	35.9 µM (active)	
O=C(O)C(F)(F)C(F)(F)C(F)(F)C(F)(F)C(F)(F)F		inactive
CC1=C2C[C@H]3[C@@H](CC=C4C[C@@H](O)CC[C@@]43C)[C@@H]2CC[C@]12O[C@@H]1C[C@H](C)CN[C@H]1[C@H]2C		inactive
CCNc1nc(NC(C)C)nc(SC)n1		inactive
CCCCCCOC(=O)c1ccccc1C(=O)OCCCCCC		inactive
CCC(=O)O[C@H]1CC[C@H]2[C@@H]3CCC4=CC(=O)CC[C@]4(C)[C@H]3CC[C@]12C	32.1 µM (active)	
COc1ccc(O)c(C(C)(C)C)c1		inactive
Clc1ccc(C(c2ccccc2Cl)C(Cl)(Cl)Cl)cc1 (stereo not given)	10 µM (active)	
CCOP(=S)(OCC)SCSC(C)(C)C		inactive
O=C(N[C@H]1CN2CCC1CC2)c1cc2ccoc2cn1		inactive
ClC1=C(Cl)[C@]2(Cl)[C@@H]3[C@@H]4C[C@@H]([C@H]5O[C@@H]45)[C@@H]3[C@@]1(Cl)C2(Cl)Cl		inactive

Structure (SMILES)	AC50	outcome
Cc1cc(-c2ccc(N)c(C)c2)ccc1N		inactive
CCOCCOC(C)=O		inactive
COS(=O)(=O)OC		inactive
O=S(=O)(O)C(F)(F)C(F)(F)C(F)(F)C(F)(F)C(F)(F)C(F)(F)F		inactive
C[C@]12CCC(=O)C=C1CC[C@@H]1[C@@H]2CC[C@@]2(C)[C@H]1CC[C@]2(C)O		inactive
c1cc2ccc3cccc4ccc(c1)c2c34		inactive
CCC(C)c1cc([N+](=O)[O-])cc([N+](=O)[O-])c1O (stereo not given)	3.97 µM (active)	
CCCCCCCCCC[N+](C)(C)CCCCCCCCCC	6.12 µM (active)	
Cc1cccc(C)c1N		inactive
Nn1cnnc1		inactive
Sc1ccccc1		inactive
O=C(O)C(F)(F)C(F)(F)C(F)(F)C(F)(F)C(F)(F)C(F)(F)C(F)(F)C(F)(F)F	30.2 µM (active) and 54.7 µM (active) and 47.3 µM (active)	
CN(C)c1nc(=O)n(C2CCCCC2)c(=O)n1C		inactive
Clc1ccc(C(Cl)(Cl)Cl)cc1		inactive
CCOC(=O)C(O)(c1ccc(Cl)cc1)c1ccc(Cl)cc1		inactive
O=NN(c1ccccc1)c1ccccc1		inactive
Cc1ccccc1O		inactive
Cc1ccc(O)c(C)c1		inactive
C=CC(=O)NCNC(=O)C=C		inactive
ClC1=C(Cl)[C@]2(Cl)[C@@H]3[C@H]4C[C@H]([C@@H]5O[C@H]45)[C@@H]3[C@@]1(Cl)C2(Cl)Cl		inactive

— PubChem BioAssay (EPA / NIEHS)
